# Values joined by “and” are separate entries in the source; they are usually repeats but may differ in a detail not shown here. Identical values can stand only once. Out of some 360,000 compounds screened, about 2,400 (0.67%) were called active. Only a selection was taken, and actives are over-represented in it overall. Values without a mark were called inactive.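 Rule for the calls: active = compounds whose normalised, plate-corrected inhibition of enzyme fluorescence in the single-dose primary screen is 50% or more; inactive = the rest.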
# Target: Fatty acid synthase (Homo sapiens) (UniProt P49327)
# Sequence (P49327 whole entry, looked up): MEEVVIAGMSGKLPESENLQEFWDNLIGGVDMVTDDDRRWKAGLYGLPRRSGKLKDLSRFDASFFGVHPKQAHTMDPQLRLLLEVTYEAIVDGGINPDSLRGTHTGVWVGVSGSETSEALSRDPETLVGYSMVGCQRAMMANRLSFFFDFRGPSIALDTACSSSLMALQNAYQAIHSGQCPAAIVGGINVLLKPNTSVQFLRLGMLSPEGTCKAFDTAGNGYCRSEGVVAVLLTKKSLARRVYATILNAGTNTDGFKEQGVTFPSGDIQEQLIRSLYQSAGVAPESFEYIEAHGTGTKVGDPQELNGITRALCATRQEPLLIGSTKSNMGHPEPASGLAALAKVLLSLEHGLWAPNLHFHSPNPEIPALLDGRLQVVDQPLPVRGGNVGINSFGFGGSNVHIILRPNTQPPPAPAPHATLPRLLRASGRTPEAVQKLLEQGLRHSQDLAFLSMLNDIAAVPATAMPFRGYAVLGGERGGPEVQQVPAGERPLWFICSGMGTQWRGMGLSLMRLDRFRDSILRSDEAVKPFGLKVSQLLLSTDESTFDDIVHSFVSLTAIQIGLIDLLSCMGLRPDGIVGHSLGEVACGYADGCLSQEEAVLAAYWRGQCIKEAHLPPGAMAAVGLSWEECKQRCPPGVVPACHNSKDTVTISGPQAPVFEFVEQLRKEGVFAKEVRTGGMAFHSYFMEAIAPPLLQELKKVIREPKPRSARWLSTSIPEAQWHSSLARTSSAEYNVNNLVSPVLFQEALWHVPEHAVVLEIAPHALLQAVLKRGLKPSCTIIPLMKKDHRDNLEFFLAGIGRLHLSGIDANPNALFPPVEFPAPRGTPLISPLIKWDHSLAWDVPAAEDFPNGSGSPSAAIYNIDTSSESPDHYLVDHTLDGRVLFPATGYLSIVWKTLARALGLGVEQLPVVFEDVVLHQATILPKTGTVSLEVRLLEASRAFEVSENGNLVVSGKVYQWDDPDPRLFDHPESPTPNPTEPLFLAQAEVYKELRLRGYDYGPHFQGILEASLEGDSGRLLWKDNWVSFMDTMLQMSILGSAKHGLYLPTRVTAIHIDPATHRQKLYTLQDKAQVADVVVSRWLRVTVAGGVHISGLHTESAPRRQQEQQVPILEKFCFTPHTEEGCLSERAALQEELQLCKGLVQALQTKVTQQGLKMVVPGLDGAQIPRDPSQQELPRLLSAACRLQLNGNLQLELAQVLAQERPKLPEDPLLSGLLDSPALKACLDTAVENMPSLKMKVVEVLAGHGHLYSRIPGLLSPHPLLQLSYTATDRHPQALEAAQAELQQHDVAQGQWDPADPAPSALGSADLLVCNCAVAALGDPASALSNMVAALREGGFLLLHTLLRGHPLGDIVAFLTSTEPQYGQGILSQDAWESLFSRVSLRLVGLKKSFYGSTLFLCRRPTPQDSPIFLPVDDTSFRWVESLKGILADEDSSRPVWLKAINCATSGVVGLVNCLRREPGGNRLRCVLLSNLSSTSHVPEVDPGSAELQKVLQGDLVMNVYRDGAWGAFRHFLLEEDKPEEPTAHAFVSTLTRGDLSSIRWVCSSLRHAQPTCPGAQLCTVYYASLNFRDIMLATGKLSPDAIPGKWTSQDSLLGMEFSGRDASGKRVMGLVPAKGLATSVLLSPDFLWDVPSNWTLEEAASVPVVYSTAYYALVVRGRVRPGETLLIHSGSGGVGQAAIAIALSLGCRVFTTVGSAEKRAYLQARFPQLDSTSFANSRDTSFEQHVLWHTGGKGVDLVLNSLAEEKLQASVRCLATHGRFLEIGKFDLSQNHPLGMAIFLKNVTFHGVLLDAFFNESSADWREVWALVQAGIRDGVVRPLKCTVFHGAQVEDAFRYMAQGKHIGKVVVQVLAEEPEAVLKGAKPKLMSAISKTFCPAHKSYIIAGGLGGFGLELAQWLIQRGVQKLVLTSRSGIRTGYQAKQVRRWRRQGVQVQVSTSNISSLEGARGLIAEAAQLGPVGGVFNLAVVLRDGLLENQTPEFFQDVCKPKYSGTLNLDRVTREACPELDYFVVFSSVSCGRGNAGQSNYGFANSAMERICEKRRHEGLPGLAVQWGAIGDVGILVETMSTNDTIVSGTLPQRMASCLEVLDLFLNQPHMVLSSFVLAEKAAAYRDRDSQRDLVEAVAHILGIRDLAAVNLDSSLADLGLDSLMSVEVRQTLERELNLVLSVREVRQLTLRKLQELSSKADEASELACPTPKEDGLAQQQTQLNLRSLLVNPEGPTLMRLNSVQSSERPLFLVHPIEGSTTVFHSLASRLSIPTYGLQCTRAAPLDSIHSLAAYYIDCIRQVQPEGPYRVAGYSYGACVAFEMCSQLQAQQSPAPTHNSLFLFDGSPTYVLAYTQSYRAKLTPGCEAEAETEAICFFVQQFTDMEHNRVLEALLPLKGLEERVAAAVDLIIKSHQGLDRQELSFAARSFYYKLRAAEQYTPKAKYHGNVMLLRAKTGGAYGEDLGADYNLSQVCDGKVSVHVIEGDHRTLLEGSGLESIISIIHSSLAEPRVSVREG
# Test: inhibition of human FAS-TE enzyme activity – biochemical, fluorescence intensity, uHTS, primary screen (AID 602261);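 note: 0% = DMSO with enzyme and 100% = substrate without enzyme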
# Conditions: recombinant FAS-TE, OMFH fluorogenic substrate, fluorescence endpoint; at 15 µM; active compounds read high
row,Structure (SMILES),inhibition
1,Cc1cc(Nc2cccc(F)c2)n2ncnc2n1,-2.8%
2,O=C1[C@H]2[C@@H](c3ccc(F)cc3)N3C(=O)N(c4ccc(C(F)(F)F)cc4)C(=O)[C@@]3(Cc3ccccc3)[C@H]2C(=O)N1C1CCCCC1,91.3% (active)
3,Cc1ccc(C2=NN(C(=O)COc3ncnc4ccccc34)C(c3ccco3)C2)cc1 (stereo unspecified),8.9%
4,COc1ccc(C(c2nnnn2Cc2cccs2)N2CCN(c3ccccc3)CC2)cc1OC (stereo unspecified),14.2%
5,C[C@@]12C(=O)N(c3cccc(Br)c3)C(=O)N1[C@H](c1ccc(Cl)cc1)[C@@H]1C(=O)N(C3CCCCC3)C(=O)[C@@H]12,93.7% (active)
6,CC1(C)Cc2nc3sc4c(SCC(=O)NC(c5ccccc5)c5ccccc5)ncnc4c3cc2CO1,-7.6%
7,O=C(c1ccc2c(c1)N(Cc1ccc(F)cc1)C(=O)c1ccccc1S2(=O)=O)N1CCN(c2ccccn2)CC1,56.9% (active)
8,COc1ccc(NC(=O)NN2CCN(C)CC2)c(OC)c1,-6%
9,CCN1CCN(c2nc(Nc3cc(OC)ccc3OC)nc(Nc3cc(OC)ccc3OC)n2)CC1,32.9%
10,COc1ccc(CNC(=O)CCCn2nc(C)c([N+](=O)[O-])c2C)cc1,10.9%
11,COc1ccc(/C=C/C(=O)c2cc(Br)ccc(=O)c2O)cc1,6.9%
12,O=C1[C@H]2[C@@H](c3ccc(C(F)(F)F)cc3)N[C@]3(CCCN(Cc4ccc(Br)cc4)C3=O)[C@H]2C(=O)N1Cc1ccccc1,41.2%
13,O=C(NCC1CCCCC1)c1cc(S(=O)(=O)N2CCCCC2)ccc1N1CCOCC1,3.8%
14,CCN(CCO)C(=S)Nc1cc(C(=O)OC)ccc1C(=O)OC,-10.4%
15,COc1ccc(NS(=O)(=O)c2ccc(N3CCOCC3)c(NC(=O)/C=C/C(=O)O)c2)cc1,-5.8%
16,CCOC1=C2[C@@H](CN(S(=O)(=O)c3ccc(C)cc3)[C@H]2c2ccccc2F)[C@H]2C(=O)N(Cc3ccccc3)C(=O)[C@H]2C1,35.8%
17,COc1ccc([N+](=O)[O-])cc1N(CC(O)Cn1nnc2ccccc21)S(=O)(=O)c1ccc(C)cc1 (stereo unspecified),51.1% (active)
18,COc1ccc(Cl)cc1NS(=O)(=O)c1cccc(C(=O)NCC2CCCO2)c1 (stereo unspecified),-3.9%
19,Cc1ccc2cc3cc(C(=O)N4CCCCCC4)oc3nc2c1,77.7% (active)
20,Fc1ccc(-c2csc(-c3ccc(C4SCCS4)cc3)n2)cc1F,33%
21,CCN1C(=O)[C@H]2[C@@H](c3ccc(C)cc3)N3C(=O)N(c4cccc(Br)c4)C(=O)[C@@]3(CC)[C@H]2C1=O,-1.3%
22,CCCCCCSc1ccc([C@@H]2[C@@H]3C(=O)N(CC)C(=O)[C@@H]3[C@]3(C(=O)OC)CCCCN23)cc1OC,23.1%

row,Structure (SMILES),inhibition
1,CCOc1ccc(C(=O)NC2CCN(CC(=O)NCc3cccs3)CC2)cc1,-3.1%
2,O=C(/C=C/c1cccc([N+](=O)[O-])c1)OCC(=O)N1CCOCC1,-3.4%
3,CC12C(=O)N(c3ccccc3)C(=O)C1C(c1ccccc1)N1CCCN12 (stereo unspecified),-2.7%
4,Cc1nc2ccccc2nc(=O)c1NNc1ccc([N+](=O)[O-])cc1,-7.2%
5,O=C(c1ccco1)N1CCN=C1SCc1cccc(Cl)c1,5.3%
6,COc1ccc(-c2nc3cnccn3c2NC2CCCCC2)cc1-c1cccc(Cl)c1,32.3% and 25.3%
7,O=C(Cc1ccc(S(=O)(=O)N2CCOCC2)s1)NCCOc1ccccc1F,-0.5%
8,O=C(NC1=NCCS1)c1ccc(Cl)s1,-11.9%
9,Cc1ccc(NC(=O)c2nc[nH]c2C(=O)N[C@@H](CCCCNC(=O)OC(C)(C)C)C(=O)OC(C)(C)C)cc1,75.3% (active)
10,CC(C)(C)NC(=O)NC(=O)COC(=O)Cc1c(F)cccc1Cl,4.6%
11,Cc1c(C(=O)N2CCCC2)c(S(=O)(=O)NCC(C)c2ccccc2)c(C)n1C (stereo unspecified),2.1%
12,Cc1ccc(N2C(=O)N3[C@@H]4c5ccccc5OC[C@@H]4[C@@H](c4ccccc4)[C@@]3(C)C2=O)cc1,48.3%
13,COc1cccc(N2C(=O)CN(Cc3ccccc3)C2=S)c1,-0.9%
14,O=C(Nc1cccc(S(=O)(=O)Nc2ccc(Cl)cc2)c1)c1ccc2c(c1)OCCO2,54% (active)
15,CC[C@]12c3[nH]c4ccc(Cl)cc4c3CCN1C(=O)[C@@H](CC(=O)NCCN1CCOCC1)C[C@@H]2C(=O)N1CCN(C(=O)C2CC2)CC1,-7.3%
16,O=C(CC(c1ccccc1)c1ccccc1)NCC(O)c1ccc([N+](=O)[O-])cc1 (stereo unspecified),50.4% (active)
17,CCN1CCN(C(=O)/C=C\C(=O)O)CC1,-3%
18,Cc1ccc2c(c1)-c1c(ssc1=S)C(C)(C)N2C(=O)CN1C(=O)c2ccccc2C1=O,52.2% (active)
19,O=[N+]([O-])c1ccc(CN2CC(N3CC=CC3)CS2(=O)=O)cc1 (stereo unspecified),-9.2%
20,COc1cccc(NC(=O)CN(C)C(=O)c2ccccc2CCc2ccccc2)c1,23.2%
21,COc1cc(C(=O)OC2CCOC2=O)c([N+](=O)[O-])cc1OC (stereo unspecified),-3.6%
22,COc1ccc(SCc2noc(C(=O)NCC3CCCO3)c2C(=O)O)cc1 (stereo unspecified),-6.7%

row,Structure (SMILES),inhibition
1,COc1cccc2c1CCC(NC(C)=O)C2=O (stereo unspecified),-7.2%
2,Cc1ccccc1CSc1nnc(-c2ccccn2)n1N,-5.3%
3,Cc1ccccc1-n1nnnc1SCCCC(=O)c1ccc(F)cc1,19.4%
4,CCOc1cc(-c2nc3cc(C)ccn3c2NCC2CCCO2)ccc1O (stereo unspecified),-4.4%
5,O=C(COC(=O)Cc1ccc(Cl)cc1Cl)NCc1ccco1,-8.2%
6,Cc1ccc2oc(=O)c3cnn(CC(=O)N4CCCCCC4)c3c2c1,0.5%
7,Cc1sc2nc(SCCO)n(-c3ccccc3)c(=O)c2c1C,-4.5%
8,Cc1ccc(N2C(=O)S/C(=C/c3cn(C)c4ccccc34)C2=O)cc1,28.7%
9,COc1ccc2c(c1)[C@H]1[C@H](CO2)[C@H](c2ccccc2)[C@]2(C)C(=O)Nc3cc(F)c(F)cc3C(=O)N12,71.2% (active)
10,CN(C)c1ccc(S(=O)(=O)NCC(=O)NCC2CCCCC2)cc1[N+](=O)[O-],5.2%
11,COc1ccc(CN(C(=O)CSc2nnc(-c3ccc(OC)c(OC)c3)o2)c2ccc(F)cc2)cc1,45.7%
12,CCOc1ccccc1NC(=O)C12CC3CC(C1)CC(c1ccc(C)cc1)(C3)C2,33.7%
13,Cc1ccc(NC(=O)N2CCSc3ccccc32)cc1,3.8%
14,N#CCCN(C(=O)COC(=O)C1CCN(c2ccc(C(F)(F)F)cn2)CC1)c1ccc(F)cc1,18.7%
15,O=C(Nc1ccc(N2C(=O)c3cccc4cccc(c34)C2=O)cc1)c1ccc(N2CCCCC2)c([N+](=O)[O-])c1,56.4% (active)
16,CC1(c2ccccc2Cl)NC(=O)N(CC(=O)NC(=O)NCc2ccco2)C1=O (stereo unspecified),-2.3%
17,O=C1OCCN1C(=O)[C@H]1[C@H](c2ccccc2)C(c2ccc(F)cc2)=NN1c1ccccc1,41.9%
18,CC(C)(C)c1ccc(/C=C/C(=O)NC2CCS(=O)(=O)C2)cc1 (stereo unspecified),-0.6%
19,O=C1c2ccccc2S(=O)(=O)c2cc(N3CCN(c4ccccn4)CC3)ccc21,12.8%
20,Oc1c(Cl)cc(Cl)c(Cl)c1Cc1c(O)c(Cl)cc(Cl)c1Cl,83.7% (active)
21,COc1ccc(C2=NN(C(=O)CSc3nc(=O)n4ccc(C)cc4n3)C(c3ccc(C)cc3)C2)cc1 (stereo unspecified),81.4% (active)
22,Cc1ccc(C)c(NC(=O)COC(=O)CSc2ccccc2)c1,-9.4%

row,Structure (SMILES),inhibition
1,O=C(COc1ccc(Cl)cc1)NCCC1=CCCCC1,15.7%
2,CCC1OC(c2ccc([N+](=O)[O-])cc2)=Nc2ccccc21 (stereo unspecified),14.7%
3,O=C(NCc1ccc2c(c1)OCO2)c1cc([N+](=O)[O-])ccc1N1CCOCC1,51.7% (active)
4,COc1ccc(OC)c(S(=O)(=O)N2CCCC(C(=O)N3CCC(C(N)=O)CC3)C2)c1 (stereo unspecified),-9.7%
5,Cc1ccc(C(=O)N/C(=C/C=C/c2ccccc2)C(=O)NCc2ccco2)cc1,10.2%
6,O=C(OC1CCOC1=O)c1ccc(-c2nc3ccccc3s2)s1 (stereo unspecified),51.7% (active)
7,Cc1cccc(CSc2nc3c(c(=O)n2C)SCC3)c1,12.5%
8,COc1ccc(C2Nc3ccccc3C(=O)N2c2ccc(Cl)cc2)cc1Cn1cc([N+](=O)[O-])cn1 (stereo unspecified),69.9% (active)
9,CC(c1ccco1)N(C(=O)COc1ccccc1[N+](=O)[O-])c1ccccn1 (stereo unspecified),6.4%
10,Cc1ccccc1CN(c1ccc(C(=O)NCC2CCCO2)cc1)S(C)(=O)=O (stereo unspecified),-11.4%
11,COc1ccc(-c2ccc(OC(=O)NC3CCS(=O)(=O)C3)cc2)cc1 (stereo unspecified),-3.8%
12,CNC(=O)/C(=C\C=C\c1ccccc1)NC(=O)c1ccc([N+](=O)[O-])cc1,88.8% (active)
13,CC1(C)O[C@@H]2[C@H](O1)[C@@H](COS(=O)(=O)O)O[C@H]2n1ccc(=O)[nH]c1=O,-13.4%
14,NC1=NC(=O)C2(COC(c3ccccc3Cl)OC2)S1 (stereo unspecified),-3.8%
15,Cc1ccc(C)c2[nH]c(=O)c(CCNC(=O)CC(C)C)cc12,-6.6%
16,O=C(c1ccc2c(c1)C(=O)N(c1ccc(Cl)cc1)C2=O)N1CCN(c2ccccn2)CC1,-5.5%
17,COc1ccc(CNC(=O)C2CC(c3ccc(C(F)(F)F)cc3)=NO2)cc1 (stereo unspecified),-1.7%
18,Cc1ccc(S(=O)(=O)N2CC(C)N(S(C)(=O)=O)C2)cc1 (stereo unspecified),-3.6%
19,COC(=O)[C@@H](NC(=O)NCc1cccc(OC)c1)C(C)C,-7.7%
20,O=[N+]([O-])c1ccc(NS(=O)(=O)c2ccccc2)c(Cl)c1,-7%

# — PubChem BioAssay AID602261 (Sanford-Burnham Center for Chemical Genomics, 2012)
